26 targets from the supplement of paper PMC12067093, “Discovery and optimisation of a covalent ligand for TRIM25 and its application to targeted protein ubiquitination” (Chemical Science, 2025) can be followed below.

Compound in this assay: CC1Cc2ccccc2N1C(=O)C1CCCN(C1)C(=O)CCl (mixture of isomers) [TRIM25 ligand 11 (diastereomer mixture)]
In words: probe-labelled cysteine peptide fold change vs DMSO (competition) (log2 fold change); higher = less target engagement (more negative = stronger competition). Conditions: THP-1, incubation time: 4 h.

Of roughly 21,000 targets only a part is listed; those with the largest changes were picked by preference.
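Also: competitive chemoproteomic profiling in live THP-1 cells with an iodoacetamide desthiobiotin (IA-DTB) probe, comparing probe-labelled peptide intensities in compound-treated cells against DMSO-treated controls.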

UniProt Q8TD30, sequence (Q8TD30 whole entry, looked up): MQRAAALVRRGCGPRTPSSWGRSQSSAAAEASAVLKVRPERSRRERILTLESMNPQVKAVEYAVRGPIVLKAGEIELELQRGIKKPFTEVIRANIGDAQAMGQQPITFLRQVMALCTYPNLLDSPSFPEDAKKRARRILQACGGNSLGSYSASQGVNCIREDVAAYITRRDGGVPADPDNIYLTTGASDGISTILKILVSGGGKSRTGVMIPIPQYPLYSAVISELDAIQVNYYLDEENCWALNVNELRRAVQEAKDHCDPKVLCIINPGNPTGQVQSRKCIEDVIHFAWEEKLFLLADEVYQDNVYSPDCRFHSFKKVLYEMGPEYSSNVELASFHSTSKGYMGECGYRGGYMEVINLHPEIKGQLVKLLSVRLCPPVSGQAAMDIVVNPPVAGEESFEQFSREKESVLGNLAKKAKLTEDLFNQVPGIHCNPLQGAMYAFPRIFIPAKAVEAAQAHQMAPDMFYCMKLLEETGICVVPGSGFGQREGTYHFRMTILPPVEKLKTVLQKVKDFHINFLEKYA
UniProt P54652, sequence (P54652 whole entry, looked up): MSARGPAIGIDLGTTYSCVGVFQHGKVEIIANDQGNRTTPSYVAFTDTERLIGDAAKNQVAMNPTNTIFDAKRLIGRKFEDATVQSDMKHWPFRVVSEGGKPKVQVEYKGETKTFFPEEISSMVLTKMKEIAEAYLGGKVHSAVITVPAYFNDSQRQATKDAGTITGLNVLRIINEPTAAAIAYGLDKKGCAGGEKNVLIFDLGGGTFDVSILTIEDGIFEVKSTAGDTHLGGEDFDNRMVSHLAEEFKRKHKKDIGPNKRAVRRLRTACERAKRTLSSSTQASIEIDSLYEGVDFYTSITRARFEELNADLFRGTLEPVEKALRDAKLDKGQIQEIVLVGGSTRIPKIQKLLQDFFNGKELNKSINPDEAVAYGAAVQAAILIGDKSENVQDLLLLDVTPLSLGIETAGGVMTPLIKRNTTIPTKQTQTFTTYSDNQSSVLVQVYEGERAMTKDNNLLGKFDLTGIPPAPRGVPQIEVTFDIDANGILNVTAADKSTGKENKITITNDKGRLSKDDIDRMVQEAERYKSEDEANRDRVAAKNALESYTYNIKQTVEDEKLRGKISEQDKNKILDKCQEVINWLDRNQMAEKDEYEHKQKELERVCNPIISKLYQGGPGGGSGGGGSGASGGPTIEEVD
UniProt P57678, sequence (P57678 whole entry, looked up): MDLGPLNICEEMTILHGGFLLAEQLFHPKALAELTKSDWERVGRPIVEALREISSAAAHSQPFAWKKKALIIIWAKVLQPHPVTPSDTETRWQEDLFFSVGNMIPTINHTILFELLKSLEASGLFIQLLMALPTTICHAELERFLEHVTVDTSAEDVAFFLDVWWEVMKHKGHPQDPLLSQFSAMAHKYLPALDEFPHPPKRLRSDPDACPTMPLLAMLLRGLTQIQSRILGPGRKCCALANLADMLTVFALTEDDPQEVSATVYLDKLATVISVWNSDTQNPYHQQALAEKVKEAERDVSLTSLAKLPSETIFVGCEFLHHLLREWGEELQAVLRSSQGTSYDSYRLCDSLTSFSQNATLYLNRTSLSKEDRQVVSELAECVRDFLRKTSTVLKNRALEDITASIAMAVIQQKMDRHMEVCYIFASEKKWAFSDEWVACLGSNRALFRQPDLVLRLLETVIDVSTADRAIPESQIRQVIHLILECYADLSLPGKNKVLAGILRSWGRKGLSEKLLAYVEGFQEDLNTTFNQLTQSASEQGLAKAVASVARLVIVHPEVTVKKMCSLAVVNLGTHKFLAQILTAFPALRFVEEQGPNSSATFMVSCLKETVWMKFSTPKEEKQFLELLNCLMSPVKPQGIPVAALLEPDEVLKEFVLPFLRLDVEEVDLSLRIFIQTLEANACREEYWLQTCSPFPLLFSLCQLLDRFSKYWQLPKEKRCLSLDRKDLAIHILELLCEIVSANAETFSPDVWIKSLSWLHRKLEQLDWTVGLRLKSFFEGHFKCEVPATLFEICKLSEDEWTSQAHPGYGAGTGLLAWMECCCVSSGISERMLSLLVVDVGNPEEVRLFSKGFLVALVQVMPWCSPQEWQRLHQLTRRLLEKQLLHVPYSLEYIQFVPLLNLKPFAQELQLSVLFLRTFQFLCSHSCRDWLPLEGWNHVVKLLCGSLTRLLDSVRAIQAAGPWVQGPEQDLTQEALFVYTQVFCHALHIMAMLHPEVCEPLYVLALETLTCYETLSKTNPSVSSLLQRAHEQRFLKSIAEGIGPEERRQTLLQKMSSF
UniProt Q93099, sequence (Q93099 whole entry): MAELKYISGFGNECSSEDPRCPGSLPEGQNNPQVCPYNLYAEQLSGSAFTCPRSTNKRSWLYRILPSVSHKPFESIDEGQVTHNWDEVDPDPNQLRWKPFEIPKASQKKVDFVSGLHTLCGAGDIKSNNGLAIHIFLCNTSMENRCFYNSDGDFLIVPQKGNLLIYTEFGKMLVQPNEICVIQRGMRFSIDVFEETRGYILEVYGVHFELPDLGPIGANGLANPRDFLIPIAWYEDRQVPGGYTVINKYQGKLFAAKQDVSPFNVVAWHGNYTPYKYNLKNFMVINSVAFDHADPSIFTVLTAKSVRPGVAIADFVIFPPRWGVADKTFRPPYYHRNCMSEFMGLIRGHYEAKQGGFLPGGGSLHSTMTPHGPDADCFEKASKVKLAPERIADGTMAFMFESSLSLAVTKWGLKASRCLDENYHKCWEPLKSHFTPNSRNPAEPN
UniProt P22102, sequence (P22102 whole entry, looked up): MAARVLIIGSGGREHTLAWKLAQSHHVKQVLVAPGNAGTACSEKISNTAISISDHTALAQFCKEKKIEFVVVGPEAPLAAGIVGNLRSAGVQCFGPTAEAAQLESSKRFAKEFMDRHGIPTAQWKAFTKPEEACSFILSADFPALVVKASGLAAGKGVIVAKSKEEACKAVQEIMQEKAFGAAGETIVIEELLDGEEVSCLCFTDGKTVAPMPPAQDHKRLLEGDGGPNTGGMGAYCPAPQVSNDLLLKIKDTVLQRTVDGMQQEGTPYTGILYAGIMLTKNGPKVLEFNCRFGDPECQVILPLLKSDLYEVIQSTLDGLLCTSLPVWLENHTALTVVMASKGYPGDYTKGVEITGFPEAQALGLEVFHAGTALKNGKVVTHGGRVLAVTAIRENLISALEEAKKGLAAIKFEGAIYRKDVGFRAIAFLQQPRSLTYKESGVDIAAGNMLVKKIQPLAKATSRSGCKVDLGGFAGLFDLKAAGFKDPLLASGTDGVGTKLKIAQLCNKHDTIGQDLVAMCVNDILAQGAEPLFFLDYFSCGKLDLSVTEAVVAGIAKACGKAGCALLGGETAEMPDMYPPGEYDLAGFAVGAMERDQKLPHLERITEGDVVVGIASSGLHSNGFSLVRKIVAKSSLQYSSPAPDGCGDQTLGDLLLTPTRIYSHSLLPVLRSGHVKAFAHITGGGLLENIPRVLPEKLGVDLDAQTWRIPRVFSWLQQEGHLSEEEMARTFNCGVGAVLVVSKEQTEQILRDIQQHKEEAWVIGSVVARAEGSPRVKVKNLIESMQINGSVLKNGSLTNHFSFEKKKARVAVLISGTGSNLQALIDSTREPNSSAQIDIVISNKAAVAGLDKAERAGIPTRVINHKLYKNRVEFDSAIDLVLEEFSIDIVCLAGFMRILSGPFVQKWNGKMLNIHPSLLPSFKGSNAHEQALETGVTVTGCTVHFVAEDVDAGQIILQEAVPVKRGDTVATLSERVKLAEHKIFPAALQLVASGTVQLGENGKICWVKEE
UniProt P48507, sequence (P48507 whole entry, looked up): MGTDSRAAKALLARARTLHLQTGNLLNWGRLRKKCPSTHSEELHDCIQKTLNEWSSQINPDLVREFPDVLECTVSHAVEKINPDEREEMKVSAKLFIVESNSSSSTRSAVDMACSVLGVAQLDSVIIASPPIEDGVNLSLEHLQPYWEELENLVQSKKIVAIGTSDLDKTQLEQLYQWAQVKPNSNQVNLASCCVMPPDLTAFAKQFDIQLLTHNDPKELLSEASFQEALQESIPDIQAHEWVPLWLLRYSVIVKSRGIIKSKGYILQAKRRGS
UniProt P51991, sequence (P51991 whole entry, looked up): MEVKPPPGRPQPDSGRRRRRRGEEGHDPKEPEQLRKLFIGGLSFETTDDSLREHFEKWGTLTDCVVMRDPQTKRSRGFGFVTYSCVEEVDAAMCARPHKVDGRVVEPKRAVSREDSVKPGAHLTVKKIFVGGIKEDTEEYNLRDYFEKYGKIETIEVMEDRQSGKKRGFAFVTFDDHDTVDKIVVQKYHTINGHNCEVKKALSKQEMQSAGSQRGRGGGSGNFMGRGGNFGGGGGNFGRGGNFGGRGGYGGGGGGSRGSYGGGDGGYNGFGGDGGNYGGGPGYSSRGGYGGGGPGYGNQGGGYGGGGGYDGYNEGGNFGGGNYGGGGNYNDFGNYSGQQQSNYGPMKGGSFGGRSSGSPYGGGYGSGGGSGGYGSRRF
UniProt P04406, sequence (P04406 whole entry, looked up): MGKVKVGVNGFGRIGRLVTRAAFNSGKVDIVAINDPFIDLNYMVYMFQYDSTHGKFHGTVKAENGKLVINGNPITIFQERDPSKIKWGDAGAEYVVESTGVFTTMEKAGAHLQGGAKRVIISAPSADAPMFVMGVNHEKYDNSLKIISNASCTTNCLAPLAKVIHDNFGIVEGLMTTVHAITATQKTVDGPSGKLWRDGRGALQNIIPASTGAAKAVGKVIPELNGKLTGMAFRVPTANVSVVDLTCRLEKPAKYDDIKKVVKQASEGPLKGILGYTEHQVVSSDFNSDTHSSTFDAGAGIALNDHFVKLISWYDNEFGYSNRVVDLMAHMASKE
UniProt Q9NZL4, sequence (Q9NZL4 whole entry, looked up): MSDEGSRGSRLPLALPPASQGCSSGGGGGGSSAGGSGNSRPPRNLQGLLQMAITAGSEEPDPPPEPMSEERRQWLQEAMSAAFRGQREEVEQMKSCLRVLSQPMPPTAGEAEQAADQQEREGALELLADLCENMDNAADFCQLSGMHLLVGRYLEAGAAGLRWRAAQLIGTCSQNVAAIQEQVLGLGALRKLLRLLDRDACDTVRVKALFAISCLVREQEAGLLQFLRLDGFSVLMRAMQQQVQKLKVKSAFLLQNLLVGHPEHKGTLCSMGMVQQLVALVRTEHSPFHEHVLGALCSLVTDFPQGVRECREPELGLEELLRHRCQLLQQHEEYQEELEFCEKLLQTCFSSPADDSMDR

Turning to “GSTCD_Q8NEC7_571_EHMILCR (UniProt Q8NEC7)”, the “probe-labelled cysteine peptide fold change” value worked out at 0.0436 (10 µM) and 0.126 (50 µM).
The matching figures for “GNAQ_P50148_144_SLWNDPGIQECYDR (UniProt P50148)”: -0.0686 and -0.0854.
As to “GMPS_P49915_456_VICAEEPYICK (UniProt P49915)”, the “probe-labelled cysteine peptide fold change” value (10 µM) amounted to 0.0291 and the “probe-labelled cysteine peptide fold change” value (50 µM) was determined as 0.0222.
Turning to “HADHA_P40939_97+110_PGCFIAGADINMLAACK (UniProt P40939)”, the “probe-labelled cysteine peptide fold change” value was -0.0879 (10 µM) and 0.186 (50 µM).
The matching figures for “GCN1_Q92616_2136_LGTPDEQLEMANCQAVILSVEDDTGHR (UniProt Q92616)”: 0.097 and -0.0335.
For the target “GAPVD1_Q14C86_293_TLSCVDRLEVGEVR (UniProt Q14C86)”, the “probe-labelled cysteine peptide fold change” value runs as follows: (10 µM) 0.185; (50 µM) 0.128.
For “HGD_Q93099_180_MLVQPNEICVIQR (UniProt Q93099)”, in that order: 0.479 and 0.382.
The matching figures for “GPT2_Q8TD30_281_CIEDVIHFAWEEK (UniProt Q8TD30)”: 0.213 and 0.0432.
For “GCLM_P48507_72_EFPDVLECTVSHAVEK (UniProt P48507)”, in that order: 0.0379 and 0.0286.
Consider “HNRNPA3_P51991_64_WGTLTDCVVMRDPQTKR (UniProt P51991)”, for which the “probe-labelled cysteine peptide fold change” value is, setting by setting: (10 µM) -0.717; (50 µM) -0.524.
For “GEMIN4_P57678_210_LRSDPDACPTMPLLAMLLR (UniProt P57678)”, in that order: -0.252 and -0.0506.
The matching figures for “HSPBP1_Q9NZL4_269_GTLCSMGMVQQLVALVR (UniProt Q9NZL4)”: 0.0217 and 0.156.
The matching figures for “GALNT1_Q10472_482_TDDLCLDVSK (UniProt Q10472)”: 0.0604 and 0.00641.
On to “HSPA2_P54652_191_GCAGGEK (UniProt P54652)”, for which the “probe-labelled cysteine peptide fold change” value is -0.0761 (10 µM) and -0.123 (50 µM).
For “GART_P22102_941_GSNAHEQALETGVTVTGCTVHFVAEDVDAGQIILQEAVPVKR (UniProt P22102)”, in that order: -0.0918 and 0.156.
Consider “HNRNPM_P52272_676_DKFNECGHVLYADIK (UniProt P52272)”, for which the “probe-labelled cysteine peptide fold change” value by setting is: (10 µM) -0.633; (50 µM) -0.474.
For “HNRNPAB_Q99729_224_KFHTVSGSKCEIK (UniProt Q99729)”, in that order: -0.654 and -0.0882.
For HAT1_O14929_168_ADMTCR (UniProt O14929), in that order: 0.0223 and 0.0285.
On to “HMGCL_P35914_141_NINCSIEESFQR (UniProt P35914)”, for which the “probe-labelled cysteine peptide fold change” value by setting is: (10 µM) 0.0699; (50 µM) 0.161.
The matching figures for “HARS_P12081_379_KVPCVGLSIGVER (UniProt P12081)”: -0.0416 and -0.0375.
On to “H2AFY_O75367_276_FVIHCNSPVWGADKCEELLEK (UniProt O75367)”, for which the “probe-labelled cysteine peptide fold change” value (10 µM) was -0.321 and the “probe-labelled cysteine peptide fold change” value (50 µM) is -0.0894.
For “GAPDH_P04406_247_VPTANVSVVDLTCRLEK (UniProt P04406)”, in that order: -0.778 and -0.389.
For “HSPA4_P34932_213_NVVFVDMGHSAYQVSVCAFNR (UniProt P34932)”, in that order: 0.1 and 0.0909.
The matching figures for “GDI2_P50395_302_VICILSHPIK (UniProt P50395)”: -0.0268 and -0.00641.
Take “GTF2B_Q00403_37_AGDMICPECGLVVGDR (UniProt Q00403)”: the “probe-labelled cysteine peptide fold change” value (10 µM) came to 0.000693 and the “probe-labelled cysteine peptide fold change” value (50 µM) was found to be 0.073.
For “HADHA_P40939_349_ALMGLYHGQVLCKK (UniProt P40939)”, the “probe-labelled cysteine peptide fold change” value reads like this: (10 µM) -0.452; (50 µM) -0.365.
